Test results: PubChem BioAssay (NCATS)
Where “and” joins values, the source holds several entries; their conditions need not be identical. Equal entries are not always repeated. Results filed as inconclusive are left out. Where a call stands in place of a potency, no number is given. A number with no mark means an inactive call. Calls of active or inactive are those of the source. The call rests on the fitted dose curve; in most records, active means well fitted inhibition curve with a large enough effect; inconclusive means small, poorly fitted or top-dose-only effect; inactive means flat fitted curve, though single readings scatter.

Columns and labels:
NIH3T3 [1] = test: Cytotoxic Profiling of Annotated Libraries Using Quantitative High-Throughput Screening (AID 1296008); settings: Five cell lines viability, CellTiter-Glo ATP luminescence, 48-72 h; max response: hits give low values
How it was run: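 Cytotoxicity was measured as CellTiter-Glo ATP luminescence, read after 10 min at room temperature. Compound treatment of the cells lasted 48 or 72 hr at 37 degrees Celsius in a qHTS format.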

HACAT = test: qHTS assay to identify novel small-molecules to repurpose for Merkel cell carcinoma treatment (AID 1296009); settings: MCC and control cell lines, CellTiter-Glo viability, 72 h; at 44.8 µM (top of the series) unless noted
How it was run: (§1)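 Cell viability measured by CellTiter-Glo following 72 hr compound treatment at 37 degree celsius, with NPC and MIPE libraries tested in 8- and 11-point concentration series.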

MCC-13 = test: as above; settings: MCC and control cell lines, CellTiter-Glo viability, 72 h; series mostly up to 46 µM
How it was run: as §1

MCC-26 = test: as above; settings: MCC and control cell lines, CellTiter-Glo viability, 72 h; series mostly up to 46 µM
How it was run: as §1

MKL-1 = test: as above; settings: MCC and control cell lines, CellTiter-Glo viability, 72 h; series mostly up to 46 µM
How it was run: as §1

MKL-2 = test: as above; settings: MCC and control cell lines, CellTiter-Glo viability, 72 h; series mostly up to 46 µM
How it was run: as §1

UISO = test: as above; settings: MCC and control cell lines, CellTiter-Glo viability, 72 h; series mostly up to 46 µM
How it was run: as §1

WaGa = test: as above; settings: MCC and control cell lines, CellTiter-Glo viability, 72 h; series mostly up to 46 µM
How it was run: as §1

NIH3T3 [2] = test: as above; settings: MCC and control cell lines, CellTiter-Glo viability, 72 h; at 44.8 µM (top of the series) unless noted
How it was run: as §1

HEK293T = test: as above; settings: MCC and control cell lines, CellTiter-Glo viability, 72 h; at 44.8 µM (top of the series)
How it was run: as §1
Further: nearly all actives have a fitted effect of over 60% in size.
Potency means the concentration at half of the fitted maximal effect.

Row | SMILES | max response (NIH3T3 [1]) | outcome (HACAT) | Potency (MCC-13) | Potency (MCC-26) | Potency (MKL-1) | Potency (MKL-2) | Potency (UISO) | Potency (WaGa) | outcome (NIH3T3 [1]) | outcome (NIH3T3 [2]) | Potency (NIH3T3 [1]) | outcome (HEK293T)
1 | N[C@@]1(C(=O)O)CS(=O)(=O)[C@H]2[C@H](C(=O)O)[C@H]21 | -12.5% | inactive | inactive | inactive | inactive | inactive | inactive | inactive |  |  |  | 
2 | Cc1ccc([C@@H]2O[C@H](CO)[C@@H](O)[C@H](O)[C@@H]2O)cc1Cc1ccc(-c2ccc(F)cc2)s1 |  | inactive | inactive | inactive | inactive | inactive | inactive | inactive | inactive | inactive |  | 
3 | N#Cc1ccc(NC(=O)Nc2ccccc2Br)c2n[nH]nc12 | 3.86% | inactive | inactive | inactive | inactive | inactive | inactive | inactive |  |  |  | 
4 | Cc1cccc(Nc2nc(-c3ccncc3)cs2)c1 |  | inactive | inactive | inactive | inactive | inactive | 935 nM (active) | inactive |  |  | 11.8 µM (active) and 7.31 µM (active) | 
5 | O=C(Nc1c(Cl)cncc1Cl)c1ccc(OC(F)F)c(OCC2CC2)c1 | -4.15% | inactive | inactive | inactive | inactive | inactive | inactive | inactive |  |  |  | 
6 | O=C(O)Cc1cccc2ccccc12 | -0.562% and 0.69% | inactive | inactive | inactive | inactive | inactive | inactive | inactive |  |  |  | 
7 | COc1ccc(-c2coc3cc(O)ccc3c2=O)cc1 | -7.78% | inactive | inactive | inactive | inactive | inactive | inactive | inactive |  |  |  | 
8 | COc1cccc([C@@H](C)NCCCc2ccccc2Cl)c1 |  | inactive | inactive | inactive | inactive |  | inactive | inactive | inactive | inactive |  | 
9 | CS(=O)(=O)N(Cc1ccco1)CC(O)Cn1c2ccccc2c2ccccc21 (configuration not stated) | -17.4% and 0.438% | inactive | inactive | inactive | inactive | inactive |  | inactive |  |  |  | 
10 | C=C1C(=O)OC2C=C(C)CCC=C(C)CCC12 (configuration not stated) | 0.3% | inactive | inactive | inactive | inactive |  | inactive |  |  |  |  | 
11 | N#CC1(c2ccc(NC(=O)c3cccnc3NCc3ccncc3)cc2)CCCC1 | -15.9% | inactive | inactive | inactive | inactive | inactive | inactive | inactive |  |  |  | 
12 | C[C@@H]1CCN(C(=O)CC#N)C[C@H]1N(C)c1ncnc2[nH]ccc12 | -18.3% |  | inactive | inactive | inactive | inactive | inactive | inactive |  |  |  | 
13 | O=c1cc(-c2cccc3c2Sc2ccccc2S3)oc(N2CCOCC2)c1 |  |  | inactive | inactive | inactive | inactive | inactive | inactive | inactive | inactive |  | inactive
14 | OC[C@H]1O[C@@H](n2cnc3c2NC=NC[C@@H]3O)C[C@H]1O |  |  | inactive | inactive | inactive | inactive | inactive | inactive | inactive | inactive |  | inactive
15 | O=C1C(Cl)=C(NCCN2CCOCC2)C(=O)c2ncccc21 |  |  | 16600 nM (active) | 8330 nM (active) | 1320 nM (active) | 2960 nM (active) | 8330 nM (active) |  |  |  | 2.64 µM (active) | 
16 | CC(C)(C)C(=O)Oc1ccc2c(c1)nc(NC(=O)c1cccc([N+](=O)[O-])c1)n2CCCO |  |  | inactive | inactive | inactive | inactive |  | inactive | inactive | inactive |  | 
17 | COc1cccc(-c2cc(=O)c3ccccc3o2)c1N |  |  | inactive | inactive | inactive | inactive | inactive | inactive | inactive | inactive |  | 
